About 5,800 (36%) of roughly 16,000 compounds were called active. About 23% were inconclusive and are not listed. Some of the results follow. A number with no mark means an inactive call. Calls follow the shape of the dose curve; as a rule, active = well fitted curve in the direction sought with a large enough effect; inconclusive = small, poorly fitted or top-dose-only effect, or effect the other way; inactive = no such curve, though single readings can be large or run the other way.

Broadly, the AC50 is the concentration giving half of the maximal activity seen.
% is scaled to controls: 0 for no effect and ±100 for the full control effect.

Cytochrome P450 2C19 (Homo sapiens), sequence (P33261 whole entry, looked up): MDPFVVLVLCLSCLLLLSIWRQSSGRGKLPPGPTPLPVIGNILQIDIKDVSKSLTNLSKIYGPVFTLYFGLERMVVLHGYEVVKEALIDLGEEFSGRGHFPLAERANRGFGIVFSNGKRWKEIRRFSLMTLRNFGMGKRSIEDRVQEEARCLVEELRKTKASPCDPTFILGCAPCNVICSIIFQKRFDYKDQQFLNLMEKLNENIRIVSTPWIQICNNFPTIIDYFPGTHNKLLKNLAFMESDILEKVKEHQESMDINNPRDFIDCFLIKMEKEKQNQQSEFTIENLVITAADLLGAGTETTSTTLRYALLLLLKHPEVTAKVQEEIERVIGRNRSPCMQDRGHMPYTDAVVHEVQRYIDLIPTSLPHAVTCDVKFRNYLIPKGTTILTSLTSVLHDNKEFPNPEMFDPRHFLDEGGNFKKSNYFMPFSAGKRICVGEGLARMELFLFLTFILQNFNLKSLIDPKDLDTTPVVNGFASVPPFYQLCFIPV

The assay has as its target Cytochrome P450 2C19 (Homo sapiens) (UniProt P33261). Nature of the assay: Cytochrome panel assay with activity outcomes. To be noted: recombinant CYP, pro-luciferin dealkylation, luminescence, p450-cyp2c19; series mostly up to 57.1 µM; activity, negative = inhibition: at the top concentration.
For `C[C@@]12CC[C@H]3[C@@H](CC=C4C[C@H](OS(=O)(=O)O)CC[C@]43C)[C@H]1CCC2=O`, the “activity, negative = inhibition” value was -11.8%.

Regarding `NCCCC[C@H](N[C@@H](CCc1ccccc1)C(=O)O)C(=O)N1CCC[C@H]1C(=O)O`, the “activity, negative = inhibition” value was 33.4% [at 25.6 µM].

On to `O=[As](O)(O)c1ccc(NCc2ccccc2)cc1`, for which the activity, negative = inhibition is 1.27% [at 11.4 µM].

Take `COC(=O)c1[nH]c2ccc(Br)cc2c1NC(=O)Oc1ccccc1`: the AC50 is 11.2 µM (active).

For the molecule `Cc1ccc(C2CC(=O)C(C=NCCN3CCN(C(=O)Cc4ccccc4)CC3)=C(O)C2)cc1` (stereo not given), the AC50 is 3.16 µM (active).

`Clc1ccccc1-c1cncnc1NCCc1cnc[nH]1`: the AC50 was 0.0126 µM (active).

Turning to `CN1CCN(c2cc(N3CCCC3)c([N+](=O)[O-])cc2F)CC1`, the AC50 is 7.94 µM (active).

In the case of `CC[N+](C)(C)c1cccc(O)c1`, the activity, negative = inhibition is -25.1% [at 25.6 µM].

For the molecule `CCCCc1nc2ccccc2c(=O)n1-c1ccccc1[N+](=O)[O-]`, the AC50 is 14.1 µM (active).

As to `CN(CCC(=O)O)C1=Nc2ccc(Cl)cc2C(c2ccccc2)=[N+]([O-])C1`, the “activity, negative = inhibition” value was -1.35% [at 11.4 µM].

On to `O=c1[nH]cnc2[nH]cc(CN3CCCCC3)c12`, for which the activity, negative = inhibition was 39.9% [at 11.4 µM].

On to `CC(C)(O)/C=C\C(=O)[C@](C)(O)[C@H]1[C@H](O)C[C@]2(C)[C@@H]3CC=C4[C@@H](C=C(O)C(=O)C4(C)C)[C@]3(C)C(=O)C[C@@]12C`, for which the “activity, negative = inhibition” value was -7.19% [at 11.4 µM].

For `NC(=O)COc1c(F)cc(SCCNS(=O)(=O)c2ccccc2)cc1F`, the “activity, negative = inhibition” value was -23.1%.

Regarding `CC(=O)NBr`, the “activity, negative = inhibition” value is -7.32%.

Consider `Cc1cc[c]([Sb]2[O][C@H]([C@H](O)[C@H](O)C(=O)O)[C@@H](CO)[O]2)cc1`, for which the activity, negative = inhibition was 30.4% [at 11.4 µM].

`CCCCCCCCCCCCCC(=O)O[C@H]1[C@@H](C)[C@@]2(O)[C@@H](C=C(CO)C[C@]3(O)C(=O)C(C)=C[C@@H]23)C2C(C)(C)[C@]21OC(C)=O` (stereo not given in full): the “activity, negative = inhibition” value is -27%.

On to `C[C@]12CC[C@@H]3[C@H](CCC4=CC(=O)CC[C@]43C)[C@]1(O)CC[C@@]2(O)C(=O)CO`, for which the “activity, negative = inhibition” value was 24.8% [at 11.4 µM].

With `COc1cc2c(cc1OC)[C@@]13CCN4C=C5CCO[C@H]6CC(=O)N2[C@@H]1[C@@H]6[C@H]5C[C@H]43`, the activity, negative = inhibition is 32% [at 11.4 µM].

Turning to `c1cncc(CNCCN2CCNCC2)c1`, the activity, negative = inhibition is 7.54% [at 11.4 µM].

As for `C[C@@H]1O[C@H]1P(=O)(O)O`, the “activity, negative = inhibition” value is 28.4%.

In the case of `NCCc1ccc(S(=O)(=O)O)cc1[N+](=O)[O-]`, the activity, negative = inhibition is -6.86% [at 11.4 µM].

For the molecule `COCOc1ccc(Br)cc1C(=O)/C=C\c1ccc2c(c1)OCO2`, the AC50 was 0.0631 µM (active).

As for `Clc1cc(I)cc(Cl)c1NC1=NCCN1`, the “activity, negative = inhibition” value is -0.585%.

As to `C=C[C@@H]1CN2CC[C@H]1C[C@H]2[C@H](O)c1ccnc2ccccc12`, the activity, negative = inhibition was 44.5% [at 11.4 µM].

For `c1ccc2c(c1)Sc1ccccc1N2C[C@H]1CN2CCC1CC2`, the activity, negative = inhibition was 38.1% [at 11.4 µM].

`CC(C)C12CN3CC(C(C)C)(CN(C1)C3c1cccnc1)C2=O` (stereo not given): the AC50 is 14.1 µM (active).

Turning to `COc1ccccc1CN1CC[C@@]2(CCCN(C(=O)Oc3ccccc3)C2)C1`, the “activity, negative = inhibition” value was -33.4%.

For the molecule `COc1ccc2cc1Oc1ccc(cc1)C[C@H]1c3cc(c(OC)cc3CCN1C)Oc1c(OC)c(OC)cc3c1[C@@H](C2)N(C)CC3`, the activity, negative = inhibition is -36.6% [at 11.4 µM].

Regarding `N#C/C(=C\c1ccc(O)c(O)c1)C(=O)NCCCNC(=O)/C(C#N)=C/c1ccc(O)c(O)c1`, the “activity, negative = inhibition” value is -18.8%.

In the case of `COC(=O)C[C@](O)(CCCC(C)(C)O)C(=O)O[C@@H]1C(OC)=C[C@]23CCCN2CCc2cc4c(cc2[C@H]13)OCO4`, the “activity, negative = inhibition” value is -41%.

Regarding `CC(C)=C[C@H]1[C@@H](C(=O)OCc2cc3c(cc2Cl)OCO3)C1(C)C`, the AC50 was 1.58 µM (active).

For `CCNC(=O)O/N=C(\C)c1sc(-c2ccccc2)nc1C`, the AC50 was 11.2 µM (active).

Regarding `C[C@]12CCC3c4ccc(OCC(=O)O)cc4CCC3C1CCC2=O` (stereo not given in full), the activity, negative = inhibition is 29.2% [at 11.4 µM].

As to `CCCN(CCC)[C@@H]1CCc2c(OC)cccc2[C@@H]1C`, the “activity, negative = inhibition” value was -1.67%.

Take `C[C@@H](O)CN(CCN(C[C@@H](C)O)C[C@@H](C)O)C[C@@H](C)O.O=[N+]([O-])O.[Cu]`: the AC50 was 0.398 µM (active).

With `N[C@@H](Cn1ccc(=O)n(Cc2ccc(C(=O)O)cc2)c1=O)C(=O)O`, the AC50 result was “inactive”.

`O=C(CCN1CC2CCC(CC2)C1)c1cccs1`: the “activity, negative = inhibition” value is -19% [at 11.4 µM].

Regarding `CCc1ccc(CCN2CCCCC2)nc1`, the activity, negative = inhibition was -27.8% [at 11.4 µM].

With `CC(C)CCn1c(N)c(C(=O)NCc2cccs2)c2nc3ccccc3nc21`, the AC50 is 2.51 µM (active).

In the case of `N#CC(C#N)=Cc1cc(O)c(O)c(O)c1`, the “activity, negative = inhibition” value is -24.2%.

Turning to `CCN1CCN(Cc2cc(OC)c(OC)cc2[N+](=O)[O-])CC1`, the “activity, negative = inhibition” value is 32.1%.

For the molecule `Cc1nc2sccc2c(=O)n1-c1ccccc1Cl`, the AC50 was 2.82 µM (active).

Take `c1ccc(CN2CCN(Cc3ccc4c(c3)OCCO4)CC2)cc1`: the “activity, negative = inhibition” value was -23.7%.

For `CN1CC[C@@]23c4ccccc4N[C@H]1[C@]21CCN(C)[C@@H]3Nc2ccccc21`, the “activity, negative = inhibition” value is 15.2% [at 25.6 µM].

For the molecule `COc1ccc(Cn2c(N)c(C(=O)NCc3ccco3)c3nc4ccccc4nc32)cc1`, the AC50 was 2.51 µM (active).

For the origin of these results see PubChem BioAssay AID1851 (National Center for Advancing Translational Sciences (NCATS), 2009).
